Measured values taken from PubChem BioAssay AID651550 (National Center for Advancing Translational Sciences (NCATS), 2012).
Hit rate of the full screen: of about 360,000 compounds, about 1,100 (0.31%) were called active. The full list was thinned out, with actives kept by preference. Unmarked numbers belong to inactive results. Rule as the data show it: active = activity change below about -80%; inconclusive = mostly about -51% to -80%; inactive = weaker than that.

Target: RAC-alpha serine/threonine-protein kinase (Homo sapiens) (UniProt P31749)
Test: HTS Assay for Inhibitors of Akt Phophorylation: Primary Screen
Details: Neuro2A IGF-stimulated pAkt S473 HTRF, 20 min; at 50 µM, active compounds read low
Source text: The serine/threonine protein kinase Akt (protein kinase B) regulates various cellular processes, including cell survival, growth, proliferation, migration and differentiation. It has been well established that Akt is activated through two essential steps involving membrane translocation and phosphorylation. Cytosolic Akt is recruited to the plasma membrane via the interaction between the PH domain and membrane PIP3 produced by phosphoinositide-3 kinase (PI3K) upon growth factor receptor stimulation. The membrane-Akt interaction results in conformational changes of Akt, enabling its activation through phosphorylation at T308 in the kinase domain and at S473 in the C-terminal hydrophobic motif by PDK1 and mTOR-rictor complex (mTORC2), respectively. […] These findings indicate that S473 phosphorylation, as an important modulator of Akt activation, may be a valuable drug target for cell growth, survival, proliferation and differentiation. These inhibitors also may have significant therapeutic potential with fewer side effects, especially for the conditions involving hyperactive Akt signaling, such as cancer and Alzheimer's disease.
To this end, a miniaturized assay was developed to be screened against the Molecular Libraries Small Molecule Repository (MLSMR).
NIH Chemical Genomics Center [NCGC]
NIH Molecular Libraries Probe Centers Network [MLPCN]
Assay Submitter (PI): Hee-Yong Kim, National Institute on Alcohol Abuse and Alcoholism
3 uL of Neuro2A cell suspension in DMEM containing 0.5% FBS and […] antibiotics mix was plated in a white solid bottom tissue culture-treated 1536-well plate (Greiner Bio-One, Monroe, NC) at 4,500 cells per well and incubated overnight at 37 deg C. 23 nL/well of compound solutions in DMSO was added with Pintool transfer (Kalypsis, San Diego, CA) at single […] final concentration. Then, the cells were stimulated with 1.5 uL of IGF (6 nM final concentration) and incubated at 37 deg C for 20 min. The reaction was terminated by the addition of 1.5 uL blocking reagent mixed with lysis buffer (1:25 correspondingly) provided with HTRF(R) Phospho Akt (Ser473) kit (Cisbio US, Bedford, MA), with following incubation for 50 min at ambient temperature. The detection HTRF conjugates from the kit were prepared according to the protocol, pre-mixed 1:1 prior to dispensing, and 2 uL/well was added with BioRAPTR FRD dispenser (Beckman Coulter). The assay plates were incubated for 24 hours at ambient temperature, and the HTRF fluorescence was measured using Envision plate reader (PerkinElmer) with excitation at 330nm, emission at 615nm (Eu(3)-Cryptate donor signal) and 665nm (d2 acceptor signal). The ratio of […] was calculated for each well.
% is scaled to controls: 0 for no effect and ±100 for the full control effect.

| Compound | activity change |
| --- | --- |
| CCOC(=O)C1C(C)C(C(C)(C)C)N(S(=O)(=O)c2ccc(C)cc2)C1c1ccccc1 (stereo unspecified) | inactive |
| COc1cccc(N(C(=O)CNC(=O)c2ccco2)C(C(=O)NC2CCCCC2)c2cccnc2)c1 (stereo unspecified) | inactive |
| O=C(C(Cc1ccccc1)n1cccc1)N1CCN(C2CCCCC2)CC1 (stereo unspecified) | inactive |
| CCCCCNC(=O)C(c1ccc(OC)cc1)n1c(=O)c(-c2ccccc2)nc2ccccc21 (stereo unspecified) | inactive |
| CCc1ccc2c(c1)cc(CN(C(=S)Nc1ccccc1Cl)C1CC1)c1nnnn12 | -83.6% (active) |
| O=C(Nc1ccc2c(c1)C(=O)OC2)Nc1cccc2ccccc12 | inactive |
| CCOC(=O)CSc1nnc(CNc2ccc(F)cc2)o1 | inactive |
| COCCn1c(-c2ccc(OC)c(OC)c2)nc2ccccc21 | -119% (active) |
| CC(=O)OCc1cc2cc(C)ccc2[nH]c1=O | -102% (active) |
| CCOC(=O)[C@]12CCCC=C1N(CCC1=CCCCC1)C(=O)[C@H](CC(=O)N1CCSCC1)C2 | inactive |
| CS(=O)(=O)N(CC(=O)N1CCc2ccccc2C1)c1ccc(Br)cc1 | inactive |
| O=C(O)CSc1nnc(-c2ccc3c(c2)OCO3)n1-c1ccccc1 | inactive |
| Cc1cccc(C(=O)OC(C)CN2CCN(C)CC2)c1 (stereo unspecified) | inactive |
| COc1cc2ccccc2cc1C(=O)Nc1ccccc1C | inactive |
| CC(=O)Cc1nsc(NC(=O)c2csc3c2CCCC3)n1 | -104% (active) |
| COc1ccc(C2/C(=C(/O)c3ccc(OC(C)C)cc3)C(=O)C(=O)N2CCCN2CCOCC2)cc1 (stereo unspecified) | inactive |
| Cc1cccc(C)c1NC(=O)C(c1ccc(C(F)(F)F)cc1)n1c(=O)c(-c2ccco2)nc2ccccc21 (stereo unspecified) | inactive |
| FC(F)(F)c1cc(-c2cccs2)nc(NCc2ccco2)n1 | -2.47% |
| COC(=O)C[C@H]1C=C[C@H](NC(=O)c2ccc(F)cc2)[C@@H](CO)O1 | inactive |
| CCOC(=O)[C@]12CCCC=C1N(CCC1=CCCCC1)C(=O)[C@H](CC(=O)NCCCOC)C2 | inactive |
| CCCc1nnc(NC(=O)CCC(=O)N2CCN(S(=O)(=O)c3ccc(OC)cc3)CC2)s1 | inactive |
| CC(NCCO)C(=O)C12CC3CC(CC(C3)C1)C2 (stereo unspecified) | inactive |
| CC(C)(C)n1c(=O)[nH]c2c(c1=O)CCC2 | -114% (active) |
| COc1ccc(OCC(=O)NCCc2ccc(S(N)(=O)=O)cc2)cc1 | -119% (active) |
| Cc1cccc(NC(=O)C2CCCN2S(=O)(=O)c2ccc(F)cc2)c1C (stereo unspecified) | -118% (active) |
| O=C(c1cc2cc(Br)cc(Br)c2oc1=O)N1CCOCC1 | inactive |

| Compound | activity change |
| --- | --- |
| CCOC(=O)c1sc(NC(=O)CCN2CCOCC2)c(C(=O)OCC)c1C | -80.1% (active) |
| COc1ccc(C(C(=O)NCc2ccccc2)n2c(=O)c(-c3ccccc3)nc3ccccc32)cc1 (stereo unspecified) | inactive |
| CCCCOCCCNC(=O)C[C@@H]1C[C@@]2(C(=O)OCC)CCCC=C2N(CCC2=CCCCC2)C1=O | inactive |
| COC(=O)C[C@H]1C=C[C@@H](NS(=O)(=O)c2ccc(C)cc2)[C@@H](CO)O1 | inactive |
| N#Cc1nc(Cc2cccc3ccccc23)oc1NCc1ccc2c(c1)OCO2 | -4.85% |
| COC(=O)c1ccc2nc(-c3ccc(F)cc3)c(Cc3ccc(C)cc3)n2c1 | inactive |
| O=C(NC(=O)c1ccc(Cl)c(Cl)c1)OC1CCS(=O)(=O)C1 (stereo unspecified) | inactive |
| CC(C)(C)n1nnnc1C(c1ccc2ncccc2c1)N1CCSCC1 (stereo unspecified) | inactive |
| Cc1cccc(OCc2nnc(SCn3nnc4ccccc4c3=O)o2)c1 | -101% (active) |
| c1ccc(CSc2ncnc3c2sc2nc(N4CCOCC4)c4c(c23)CCCC4)cc1 | -92.8% (active) |
| Cc1ccccc1CN1C(=O)CSCC1(C)C(=O)Nc1c(C)cccc1C (stereo unspecified) | inactive |
| Cc1ccc(S(=O)(=O)N2C[C@H]3n4c(=O)ccc(=O)n4C[C@H](OC(=O)NC4CCCC4)[C@@]3(O)C2)cc1 | inactive |
| Cc1ccccc1NC(=O)CSC(=O)c1ccccc1 | inactive |
| CCOc1ccccc1NC(=O)CCS(=O)(=O)c1cccc2nsnc12 | inactive |
| CC(C)(C)n1nc2c(c1NC(=O)c1ccc(S(=O)(=O)N3CCCC3)cc1)CS(=O)C2 (stereo unspecified) | inactive |
| O=C(O)CCN1C(=O)CC2(CCCCC2)C1=O | -117% (active) |
| COC(=O)[C@@]12C[C@@H](CC(=O)N3CCC(c4ccccc4)CC3)C(=O)N(Cc3ccccc3)C1=CCC(C)(C)C2 | inactive |
| CC(=O)Cc1nsc(NC(=O)c2ccc(COc3ccc(C)cc3)o2)n1 | inactive |
| CCOC(=O)c1c(NC(=O)CCCN2CCOCC2)sc2c1CC(C)(C)OC2 | inactive |
| O=C(C[C@H]1CC[C@@H](NC(=O)c2ccncc2)[C@@H](CO)O1)NCC1CC1 | inactive |
| Cc1[nH]c2ccccc2c1C(=O)c1cc([C@H](NC(=O)OC(C)(C)C)C(C)C)sc1N | inactive |
| Cc1cc(-c2ccccc2)nc(N2CCC(C(=O)NC34CC5CC(CC(C5)C3)C4)CC2)n1 | -97.3% (active) |
| O=C(C(=O)N1CCN(c2ccccc2)CC1)c1ccc2c(c1)OCO2 | inactive |
| COC(=O)[C@]12CCCCC=C1N(Cc1ccc(Cl)cc1Cl)C(=O)[C@H](CC(=O)NCc1cccc3ccccc13)C2 | inactive |
| CC(=O)N1CCC(C(=O)Nc2nc(-c3ccccc3)ns2)CC1 | inactive |
